Measured values as given in PubChem BioAssay.
Activity calls are given as the source filed them. Unless noted, no rule for the calls is given here.

Assays:
[1] = compounds binding Alexa647 anti-His antibody – biochemical, small-molecule microarray, 635 nm fluorescence, artefact control for SMM control protein annotation, primary screen (AID 1128); details: higher = more signal;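 also: score merges feature fluorescence with signal-to-noise for each printed compound spot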
[2] = system: Human papillomavirus type 1a E7 protein (residues 1-88); assay: HPV1a E7 small-molecule binders, primary screen, biochemical, small-molecule microarray, residues 1-88, 635 nm (AID 1129); details: small-molecule microarray binding, fluorescence 635 nm; higher = more signal
[3] = target: Focal adhesion kinase 1 (Homo sapiens) (UniProt Q05397); assay: PTK2 protein binding on printed compound slides – biochemical, small-molecule microarray, 635/667 nm fluorescence, BSA, DTT, primary screen (AID 1130); details: 635 nm fluorescence, higher = more signal;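 also: composite of spot emission at 667 nm and signal to noise over triplicate slides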
[4] = system: Fibrinogen (Alexa647-labelled); assay: Alexa647-fibrinogen binding to printed small molecules – biochemical, small-molecule microarray, 635/667 nm fluorescence, artefact control for SMM control-protein annotation, profiling panel (AID 1131); details: fibrinogen-A647 binding fluorescence, higher = more signal;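 also: z-score merges 667 nm fluorescence with per-spot signal-to-noise over triplicate slides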
[5] = target: Follistatin (Homo sapiens) (UniProt P19883); assay: FST protein binding to printed compounds – biochemical, small-molecule microarray, 635/667 nm fluorescence, primary screen (AID 1132); details: 635 nm fluorescence, higher = more signal
[6] = target: Fibroblast growth factor 2 (Homo sapiens) (UniProt P09038); assay: basic fibroblast growth factor binding to printed compounds – biochemical, small-molecule microarray, 635/667 nm fluorescence, primary screen (AID 1133); details: FGF2, fluorescence 635/667, higher = more signal
[7] = JC-1 mitochondrial potential readout, lung cancer cells – cell-based, A549, JC-1 fluorescence, basal, 24 h, 100 nL, profiling panel (AID 1138); details: higher = more signal;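 also: A549 lung adenocarcinoma cells under basal conditions with no added stimulus; test concentration not given here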
Lefty1 = Lefty1 protein binding to printed compounds – biochemical, small-molecule microarray, 635/667 nm fluorescence, primary screen (AID 1139); details: fluorescence 635/667, higher = more signal
[8] = system: wheat germ agglutinin (Triticum aestivum), Alexa647-labelled; assay: Alexa647-WGA lectin binding to printed small molecules – biochemical, small-molecule microarray, 635/667 nm fluorescence, artefact control for SMM control-protein annotation, profiling panel (AID 1140); details: WGA-A647 binding, 635 nm fluorescence, higher = more signal;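 also: score merges 667 nm feature emission with signal to noise over triplicate slides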
[9] = target: Luciferin 4-monooxygenase (Photinus pyralis) (UniProt P08659); assay: inhibition of purified Photinus pyralis luciferase – biochemical, luminescence, purified enzyme, 2006 set, primary screen (AID 1141); details: purified firefly luciferase, SteadyGlo luminescence, 30 min; higher = more signal, called active from +8 up or from −8 down;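 also: cell-free assay with purified firefly luciferase at 100 ng per well in PBS; test concentration not given here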
[10] = system: Wnt5a (protein binding on small-molecule microarray); assay: small molecules binding Wnt5a protein – biophysical, small-molecule microarray, 635/667 nm fluorescence, primary screen (AID 1142); details: 635 nm fluorescence, higher = more signal;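 also: fluorescence read at 667 nm with signal to noise per printed feature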
[11] = ATP-based viability of Huh7 replicon cells – cell-based, CellTiter-Glo luminescence, basal, 48 h, cytotoxicity control for HCV replication inhibitor project, primary screen (AID 1143); details: higher = more signal, called active from +8 up or from −8 down;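 also: Huh7 hepatoma cells carrying a hepatitis C replication reporter with no stimulus; test concentration not given here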
[12] = Pseudomonas biofilm growth suppression – PAO1 strain, BacTiter-Glo luminescence, LB-PBS, primary screen (AID 1144); details: P. aeruginosa PAO1 biofilm, 12 h, higher = more signal
[13] = basal CRE-LacZ reporter activity in PC12 – cell-based, unstimulated, primary screen (AID 1145); details: no forskolin, luminescence, 4.5 h, higher = more signal, called active from +8 up or from −8 down
[14] = forskolin-driven CRE-LacZ activity in PC12 – cell-based, CRE-LacZ reporter, forskolin-stimulated, primary screen (AID 1146); details: luminescence, 4.5 h, higher = more signal, called active from +8 up or from −8 down;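 also: PC12 cells with 6xCRE LacZ reporter stimulated by forskolin 10 µM; beta-galactosidase reporter signal reflecting CREB driven transcription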
[15] = target: Streptavidin (Streptomyces avidinii) (UniProt P22629); assay: compounds binding control protein streptavidin – biophysical, small-molecule microarray, 635/667 nm fluorescence, artefact control for SMM compound annotation, primary screen (AID 1147); details: higher = more signal;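 also: signal reflects streptavidin binding to arrayed compounds as a control protein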
[16] = probe aInhba binding on compound microarray – biochemical, small-molecule microarray, 635/667 nm fluorescence, primary screen (AID 1148); details: higher = more signal;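 also: score merges 667nm spot fluorescence with signal-to-noise for antibody binding to printed compounds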
Torsin-1A (Homo sapiens) [17] = target: Torsin-1A (Homo sapiens) (UniProt O14656); assay: TOR1A wild-type binding on microarray – cell lysate, small-molecule microarray, lysate, 635/667 nm, primary screen (AID 1149); details: COS7 hTOR1A-WT lysate, 635 nm fluorescence, higher = more signal
Torsin-1A (Homo sapiens) [18] = target: Torsin-1A (Homo sapiens) (UniProt O14656); assay: torsin A mutant lysate binding on microarrays – cell lysate, small-molecule microarray, COS7 lysate, 635/667 nm fluorescence, primary screen (AID 1150); details: COS7 hTOR1A mutant lysate, 635 nm fluorescence, higher = more signal;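 also: score pools 667 nm emission and signal to noise measuring lysate protein binding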
[19] = system: Sonic hedgehog protein (Shh); assay: Sonic hedgehog microarray binding compounds – biochemical, small-molecule microarray, 635/667 nm fluorescence, primary screen (AID 1151); details: 635 nm fluorescence, higher = more signal;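 also: Shh protein binding to compounds spotted on small-molecule microarray slides; score combines spot fluorescence intensity with signal-to-noise across triplicate slides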

Sequence of Fibroblast growth factor 2 (Homo sapiens) (P09038 whole entry, looked up): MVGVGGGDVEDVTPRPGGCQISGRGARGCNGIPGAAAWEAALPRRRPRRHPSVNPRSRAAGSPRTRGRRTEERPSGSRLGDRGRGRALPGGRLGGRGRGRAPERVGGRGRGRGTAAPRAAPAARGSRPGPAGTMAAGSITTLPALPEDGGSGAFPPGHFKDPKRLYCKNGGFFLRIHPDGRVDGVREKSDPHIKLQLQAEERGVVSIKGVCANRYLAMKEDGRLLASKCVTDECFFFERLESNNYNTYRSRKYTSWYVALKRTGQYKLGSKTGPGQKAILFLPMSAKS
Sequence of Torsin-1A (Homo sapiens) (O14656 whole entry, looked up): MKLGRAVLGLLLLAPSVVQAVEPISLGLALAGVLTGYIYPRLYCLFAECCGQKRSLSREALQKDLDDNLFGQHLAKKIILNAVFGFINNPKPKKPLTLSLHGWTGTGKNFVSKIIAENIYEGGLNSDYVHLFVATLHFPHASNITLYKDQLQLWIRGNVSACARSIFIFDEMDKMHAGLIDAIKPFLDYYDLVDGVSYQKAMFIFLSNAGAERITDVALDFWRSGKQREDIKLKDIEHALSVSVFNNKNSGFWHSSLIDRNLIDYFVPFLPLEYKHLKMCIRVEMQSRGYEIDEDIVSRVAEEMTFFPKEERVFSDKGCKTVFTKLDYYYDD
Sequence of Luciferin 4-monooxygenase (Photinus pyralis) (P08659 whole entry, looked up): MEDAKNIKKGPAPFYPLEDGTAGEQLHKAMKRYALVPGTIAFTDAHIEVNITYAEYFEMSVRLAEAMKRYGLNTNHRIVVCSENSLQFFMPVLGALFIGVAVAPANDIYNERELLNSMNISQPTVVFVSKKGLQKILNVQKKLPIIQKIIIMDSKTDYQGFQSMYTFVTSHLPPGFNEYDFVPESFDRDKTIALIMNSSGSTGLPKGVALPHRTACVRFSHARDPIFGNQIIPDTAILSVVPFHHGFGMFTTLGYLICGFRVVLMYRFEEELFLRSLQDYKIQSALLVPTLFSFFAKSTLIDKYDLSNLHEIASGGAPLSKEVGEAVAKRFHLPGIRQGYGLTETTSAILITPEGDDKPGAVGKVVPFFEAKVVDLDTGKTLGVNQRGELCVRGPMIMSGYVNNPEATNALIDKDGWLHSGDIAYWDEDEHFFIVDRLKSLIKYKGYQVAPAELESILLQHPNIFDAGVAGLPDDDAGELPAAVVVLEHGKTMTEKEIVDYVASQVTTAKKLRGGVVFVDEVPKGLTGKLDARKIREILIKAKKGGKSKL
Sequence of Focal adhesion kinase 1 (Homo sapiens) (Q05397 whole entry, looked up): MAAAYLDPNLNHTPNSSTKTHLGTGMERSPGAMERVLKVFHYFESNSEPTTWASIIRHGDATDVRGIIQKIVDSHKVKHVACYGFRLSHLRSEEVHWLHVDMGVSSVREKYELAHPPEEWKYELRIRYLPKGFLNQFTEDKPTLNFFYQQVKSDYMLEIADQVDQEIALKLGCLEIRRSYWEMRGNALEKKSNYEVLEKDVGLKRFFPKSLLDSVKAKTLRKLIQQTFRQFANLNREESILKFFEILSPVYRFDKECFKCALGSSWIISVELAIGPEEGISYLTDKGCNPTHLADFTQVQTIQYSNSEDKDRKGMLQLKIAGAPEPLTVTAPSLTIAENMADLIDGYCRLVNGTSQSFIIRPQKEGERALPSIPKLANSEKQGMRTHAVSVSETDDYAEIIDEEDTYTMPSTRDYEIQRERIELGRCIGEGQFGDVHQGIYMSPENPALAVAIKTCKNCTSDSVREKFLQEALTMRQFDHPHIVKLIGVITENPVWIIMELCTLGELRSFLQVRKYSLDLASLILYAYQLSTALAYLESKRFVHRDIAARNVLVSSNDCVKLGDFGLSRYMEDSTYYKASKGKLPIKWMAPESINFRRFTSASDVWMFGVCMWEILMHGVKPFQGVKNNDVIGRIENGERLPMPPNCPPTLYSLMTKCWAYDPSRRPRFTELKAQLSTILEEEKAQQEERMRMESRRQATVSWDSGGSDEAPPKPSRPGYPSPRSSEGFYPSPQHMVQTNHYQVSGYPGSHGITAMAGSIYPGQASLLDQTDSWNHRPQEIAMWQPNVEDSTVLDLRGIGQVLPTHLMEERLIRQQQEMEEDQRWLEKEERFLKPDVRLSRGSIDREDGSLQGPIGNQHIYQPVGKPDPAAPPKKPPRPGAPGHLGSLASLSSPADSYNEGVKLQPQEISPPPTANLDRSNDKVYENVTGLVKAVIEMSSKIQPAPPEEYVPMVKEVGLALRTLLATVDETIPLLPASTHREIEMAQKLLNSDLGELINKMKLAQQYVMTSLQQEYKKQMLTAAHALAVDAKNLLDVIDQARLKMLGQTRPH
Sequence of Streptavidin (Streptomyces avidinii) (P22629 whole entry, looked up): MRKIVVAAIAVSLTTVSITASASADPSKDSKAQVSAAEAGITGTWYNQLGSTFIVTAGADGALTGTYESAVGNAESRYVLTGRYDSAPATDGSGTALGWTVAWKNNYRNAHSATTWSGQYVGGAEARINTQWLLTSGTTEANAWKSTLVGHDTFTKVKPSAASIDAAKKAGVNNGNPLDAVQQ
Sequence of Follistatin (Homo sapiens) (P19883 whole entry, looked up): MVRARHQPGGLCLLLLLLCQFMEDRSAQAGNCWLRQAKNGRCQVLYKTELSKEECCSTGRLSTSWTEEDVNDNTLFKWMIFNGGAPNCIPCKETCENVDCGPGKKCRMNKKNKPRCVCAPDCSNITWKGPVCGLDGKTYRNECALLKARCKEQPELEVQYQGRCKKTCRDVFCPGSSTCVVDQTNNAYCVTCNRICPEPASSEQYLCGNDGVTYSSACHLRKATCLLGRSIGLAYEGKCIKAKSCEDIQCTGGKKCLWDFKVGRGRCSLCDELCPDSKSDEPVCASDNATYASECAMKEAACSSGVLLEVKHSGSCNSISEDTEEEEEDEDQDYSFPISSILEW

C=C(COC)C(=O)CC[C@H](OC(C)=O)c1ccc(OCCO)cc1
composite z-score [1]: 0.943 | composite z-score [2]: 0.0389 | composite z-score [3]: -0.267 | composite z-score [4]: -0.0148 | composite z-score [5]: 1.51 | composite z-score [6]: 1.43 | z-score [7]: -0.686 | composite z-score (Lefty1): 1.46 | composite z-score [8]: 0.777 | z-score [9]: -0.574 (inactive) | composite z-score [10]: 0.632 | z-score [11]: -3.53 (inactive) | z-score [12]: -0.856 (inactive) | z-score [13]: 2.77 (inactive) | z-score [14]: 1.69 (inactive) | composite z-score [15]: -0.0693 | composite z-score [16]: -0.0675 | composite z-score (Torsin-1A (Homo sapiens) [17]): 1.2 | composite z-score (Torsin-1A (Homo sapiens) [18]): 0.647 | composite z-score [19]: 1.85

CC(C)[C@H]1NC(=O)[C@@]23C(=O)N[C@@H](Cc4ccccc4)C2[C@H](C)[C@@]2(C)O[C@H]2C3/C=C/CCC/C=C/CNC(=O)[C@H](Cc2ccccc2)NC1=O (stereo not given in full)
composite z-score [1]: 0.123 | composite z-score [2]: 0.369 | composite z-score [3]: 0.205 | composite z-score [4]: -0.684 | composite z-score [5]: 0.283 | composite z-score [6]: -0.0659 | z-score [7]: -0.69 | composite z-score (Lefty1): 1.03 | composite z-score [8]: -0.755 | z-score [9]: -0.388 (inactive) | composite z-score [10]: -0.178 | z-score [11]: -1.23 (inactive) | z-score [12]: 1.01 (inactive) | z-score [13]: 1.4 (inactive) | z-score [14]: -0.723 (inactive) | composite z-score [15]: -0.77 | composite z-score [16]: -0.152 | composite z-score (Torsin-1A (Homo sapiens) [17]): 0.343 | composite z-score (Torsin-1A (Homo sapiens) [18]): 0.671 | composite z-score [19]: 2.03

COCCCNC(=O)[C@@]1(Sc2ccc(C)cc2)CC(=O)N(Cc2ccccc2Cl)[C@@H]1c1ccc(CO)cc1I
composite z-score [1]: 1.32 | composite z-score [2]: -0.943 | composite z-score [3]: 0.345 | composite z-score [4]: -1.49 | composite z-score [5]: -0.242 | composite z-score [6]: -0.765 | z-score [7]: 0.919 | composite z-score (Lefty1): -0.959 | composite z-score [8]: -0.691 | z-score [9]: -0.181 (inactive) | composite z-score [10]: -0.509 | z-score [11]: -1.35 (inactive) | z-score [12]: 0.241 (inactive) | z-score [13]: -0.168 (inactive) | z-score [14]: 1.68 (inactive) | composite z-score [15]: -0.768 | composite z-score [16]: -0.128 | composite z-score (Torsin-1A (Homo sapiens) [17]): -1.03 | composite z-score (Torsin-1A (Homo sapiens) [18]): -0.213 | composite z-score [19]: -0.519

COCCOC(=O)N1C(=O)[C@@]2(c3cc(C#CCNC(N)=O)ccc31)[C@H](c1ccc(O)cc1)N1[C@H](c3ccccc3)[C@H](c3ccccc3)OC(=O)[C@H]1[C@@H]2C(=O)N1CCN(c2ncccn2)CC1
composite z-score [1]: 1.22 | composite z-score [2]: 1.2 | composite z-score [3]: 0.634 | composite z-score [4]: 0.865 | composite z-score [5]: 0.902 | composite z-score [6]: 0.671 | z-score [7]: -1.91 | composite z-score (Lefty1): 0.707 | composite z-score [8]: 0.991 | z-score [9]: -0.391 (inactive) | composite z-score [10]: 0.0474 | z-score [11]: 0.259 (inactive) | z-score [12]: -0.648 (inactive) | z-score [13]: -0.589 (inactive) | z-score [14]: -0.249 (inactive) | composite z-score [15]: 0.374 | composite z-score [16]: -0.0898 | composite z-score (Torsin-1A (Homo sapiens) [17]): 0.652 | composite z-score (Torsin-1A (Homo sapiens) [18]): 0.747 | composite z-score [19]: 0.905

COC(=O)c1c2oc(c1C(=O)OC)C(=O)N1CCC[C@H]1Cn1nncc1CN(Cc1ccccc1)C(=O)N[C@H](CO)CC2
composite z-score [1]: 0.328 | composite z-score [2]: -0.243 | composite z-score [3]: 0.291 | composite z-score [4]: 0.676 | composite z-score [5]: 0.423 | composite z-score [6]: 1.04 | z-score [7]: 0.39 | composite z-score (Lefty1): 0.783 | composite z-score [8]: 0.18 | z-score [9]: -1.29 (inactive) | composite z-score [10]: 0.533 | z-score [11]: 0.246 (inactive) | z-score [12]: -0.294 (inactive) | z-score [13]: 0.251 (inactive) | z-score [14]: -0.147 (inactive) | composite z-score [15]: 0.0789 | composite z-score [16]: -0.0448 | composite z-score (Torsin-1A (Homo sapiens) [17]): -0.14 | composite z-score (Torsin-1A (Homo sapiens) [18]): -0.0715 | composite z-score [19]: 0.658

C=C/C=C/[C@@H]1C(=C)CN([C@@H](Cc2ccccc2)C(=O)OC)[C@H]1[C@@H](O)Cc1ccccc1
composite z-score [1]: 0.507 | composite z-score [2]: 1.07 | composite z-score [3]: 0.507 | composite z-score [4]: 0.807 | composite z-score [5]: 0.818 | composite z-score [6]: 0.227 | z-score [7]: 0.718 | composite z-score (Lefty1): 0.446 | composite z-score [8]: 0.635 | z-score [9]: -0.053 (inactive) | composite z-score [10]: -0.0425 | z-score [11]: -0.342 (inactive) | z-score [12]: -0.428 (inactive) | z-score [13]: 3.38 (inactive) | z-score [14]: 2.05 (inactive) | composite z-score [15]: 0.185 | composite z-score [16]: -0.0418 | composite z-score (Torsin-1A (Homo sapiens) [17]): 0.218 | composite z-score (Torsin-1A (Homo sapiens) [18]): 0.795 | composite z-score [19]: 0.949

CCN(CC)c1ccc(N2CC=CC34O[C@@H]5/C=C\CCC(C)OC(=O)C5[C@H]3C(=O)N(C(C)CO)[C@@H]4C2=O)cc1 (stereo not given in full)
composite z-score [1]: -0.361 | composite z-score [2]: -0.935 | composite z-score [3]: 0.212 | composite z-score [4]: -0.145 | composite z-score [5]: 0.565 | composite z-score [6]: -0.0619 | z-score [7]: 0.723 | composite z-score (Lefty1): 0.321 | composite z-score [8]: -0.663 | z-score [9]: -1.5 (inactive) | composite z-score [10]: -0.0075 | z-score [11]: 0.269 (inactive) | z-score [12]: 0.515 (inactive) | z-score [13]: 0.87 (inactive) | z-score [14]: 0.46 (inactive) | composite z-score [15]: -0.417 | composite z-score [16]: -0.0986 | composite z-score (Torsin-1A (Homo sapiens) [17]): -0.0697 | composite z-score (Torsin-1A (Homo sapiens) [18]): -0.116 | composite z-score [19]: 0.808

Cc1ccc(C(C)CC(O)C2C=CC3C(=O)N(c4ccccc4)C(=O)C3N2Nc2ccc(C#N)cc2)o1 (stereo not given)
composite z-score [1]: 1.21 | composite z-score [2]: 1.24 | composite z-score [3]: 0.175 | composite z-score [4]: 1.03 | composite z-score [5]: 1.24 | composite z-score [6]: 0.37 | z-score [7]: 0.289 | composite z-score (Lefty1): 0.0143 | composite z-score [8]: 0.586 | z-score [9]: -0.993 (inactive) | composite z-score [10]: 0.303 | z-score [11]: -1.18 (inactive) | z-score [12]: -0.194 (inactive) | z-score [13]: -0.333 (inactive) | z-score [14]: -0.306 (inactive) | composite z-score [15]: 1.1 | composite z-score [16]: 0.027 | composite z-score (Torsin-1A (Homo sapiens) [17]): 0.279 | composite z-score (Torsin-1A (Homo sapiens) [18]): 0.443 | composite z-score [19]: 0.218

CCOC(=O)C1=CCC(c2ccco2)N(S(=O)(=O)c2ccc(C)cc2)C1 (stereo not given)
composite z-score [1]: 1.1 | composite z-score [2]: 1.2 | composite z-score [3]: 0.841 | composite z-score [4]: 0.965 | composite z-score [5]: 1.1 | composite z-score [6]: 0.377 | z-score [7]: -0.664 | composite z-score (Lefty1): 0.851 | composite z-score [8]: 0.832 | z-score [9]: -1.58 (inactive) | composite z-score [10]: 0.45 | z-score [11]: -2.95 (inactive) | z-score [12]: -1.65 (inactive) | z-score [13]: -0.0228 (inactive) | z-score [14]: 0.887 (inactive) | composite z-score [15]: 1.64 | composite z-score [16]: 0.0841 | composite z-score (Torsin-1A (Homo sapiens) [17]): 0.55 | composite z-score (Torsin-1A (Homo sapiens) [18]): 1.24 | composite z-score [19]: 0.409
